# A selection: hits, their analogues and other compounds. The true share with any hit is near 5.6%.
# PKM2 activator = PKM2 (human) enzyme activation. P14618. purified PKM2, Kinase-Glo ATP luminescence, activation; response scale: 0% is enzyme alone, no compound. Potency, µM (top dose mostly 57.5 µM), for inactives: at the top dose activation, usual class: activators. actives 0.34% (n = 260,000); further: potency means the concentration at half of the fitted maximal effect; nearly all actives have a fitted effect of over 55% in size
#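 Purified hPK-M2 (>95% pure) converted ADP (0.1 mM final) to ATP with 0.5 mM PEP in 50 mM imidazole pH7.2, KCl, MgCl2, Tween 20, BSA; 1 h at room temperature. ATP detected by Kinase-Glo luminescence.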
# CtBP-E1A blk = inhibitors of CtBP/E1A interaction. activity change, % (test concentration not listed). actives 0.49% (n = 340,000). AID 651724. AlphaScreen GST-E1A/His-CtBP binding, 1536-well; stronger effect = lower value; in the data active means activity change below about -65%; inconclusive means mostly about -30% to -63%
#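 Homogeneous bead-based format: GST-tagged E1A captured on glutathione donor beads, His-tagged CtBP on nickel acceptor beads; compounds precede bead addition by 2 h at 37 °C.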
# RORg inh = inhibitors of mouse ROR gamma transcriptional activity | P51450 | Drosophila S2 Gal4-RORgamma UAS-luciferase reporter, 20 h | Potency, µM (titrated, usually from 53.6 µM), inactives show top-dose activity change, negative = inhibition, most hits filed as inhibitors | actives 5.4% (n = 310,000) | AID 2551; further: potency means the concentration at half of the fitted maximal effect; nearly all actives have a fitted effect of over 60% in size
#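 Drosophila Schneider cells stably carrying a metallothionein-driven Gal4 DBD–ROR gamma fusion and a UAS-Photinus luciferase reporter were exposed to compound for 1 hr, then induced with copper sulfate (700 uM final) for 20 hr at ambient temperature before luminescence reading.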
# Six1-Eya2 blk = Six1/Eya2 interaction inhibition; AlphaScreen GST-Six1/His-Eya2 binding, biochemical; stronger effect = lower value; AID 651725; Q15475+O00167; activity change, % (concentration not given with the values); actives 0.56% (n = 360,000); in the data active means activity change below about -65%; inconclusive means mostly about -30% to -63%
# Target sequence (O00167 whole entry, looked up): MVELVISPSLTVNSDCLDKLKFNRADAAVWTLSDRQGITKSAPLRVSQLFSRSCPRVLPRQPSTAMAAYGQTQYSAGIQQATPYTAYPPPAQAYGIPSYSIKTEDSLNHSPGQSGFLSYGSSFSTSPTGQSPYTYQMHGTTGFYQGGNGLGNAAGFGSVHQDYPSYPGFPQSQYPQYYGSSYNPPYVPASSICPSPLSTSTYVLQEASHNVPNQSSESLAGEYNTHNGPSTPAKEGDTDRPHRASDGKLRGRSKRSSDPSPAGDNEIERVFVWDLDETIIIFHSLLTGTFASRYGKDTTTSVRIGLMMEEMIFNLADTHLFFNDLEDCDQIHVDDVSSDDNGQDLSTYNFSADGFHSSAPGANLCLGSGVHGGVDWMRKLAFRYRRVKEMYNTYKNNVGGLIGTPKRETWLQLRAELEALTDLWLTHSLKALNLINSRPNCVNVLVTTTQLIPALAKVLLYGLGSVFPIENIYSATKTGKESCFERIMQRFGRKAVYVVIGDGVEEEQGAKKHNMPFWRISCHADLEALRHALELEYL
# Target sequence (Q15475 whole entry, looked up): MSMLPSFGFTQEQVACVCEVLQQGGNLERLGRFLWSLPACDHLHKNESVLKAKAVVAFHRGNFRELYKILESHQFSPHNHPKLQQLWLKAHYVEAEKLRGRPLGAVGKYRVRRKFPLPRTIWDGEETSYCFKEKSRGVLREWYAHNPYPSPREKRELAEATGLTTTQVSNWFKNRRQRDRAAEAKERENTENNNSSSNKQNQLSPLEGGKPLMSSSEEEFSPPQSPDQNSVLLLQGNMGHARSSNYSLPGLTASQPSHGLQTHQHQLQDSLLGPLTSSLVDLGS
#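 GST-Six1 + His-Eya2 (5X stock: 250/500 nM); Tris pH 8.0, 300 mM NaCl, 0.05% BSA, 0.02% Tween 20; GSH donor/Ni acceptor beads; 1 h 37 °C dark; AlphaScreen readout.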
# Gal4-VP16 FLuc = counter-screen for ROR gamma inhibitors: Gal4-VP16 reporter; Drosophila S2 Gal4-VP16 UAS-luciferase, luminescence, 20 h; actives 3.5% (n = 310,000); AID 2546; Potency, µM (top dose mostly 53.6 µM), without a hit: at the top dose activity, negative = inhibition, actives largely listed as inhibitors;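 further: Gal4-VP16 expression switched on by copper sulfate through the metallothionein promoter; potency means the concentration at half of the fitted maximal effect; nearly all actives have a fitted effect of over 50% in size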
# An asterisk follows results filed as active; ? = inconclusive; / = no result given; [ ] = remark or other dose. Unless noted, the call rests on the fitted dose curve; in most records, active means well fitted curve in the direction sought with a large enough effect; inconclusive means small, poorly fitted or top-dose-only effect, or another doubt; inactive means no such curve, though single readings can be large; an effect the other way counts as inactive or inconclusive. On the % scale 0 is the no-effect control and ±100 the full control effect.
SMILES,PKM2 activator,CtBP-E1A blk,RORg inh,Six1-Eya2 blk,Gal4-VP16 FLuc
O=C(O)c1ccccc1-c1ccccc1C(=O)Nc1ccc2c(c1)[nH]c(=O)c1ccccc12,-5.6%,-0.6,-4.1%,-72.2*,0.5%
CCN(CC)S(=O)(=O)c1ccc(N/N=C(\C)c2ccncc2)nc1,-8.9%,-7.4,?,-6.9,?
CCOc1ccc(C(=O)NC(=S)Nc2ccc(N3CCC(C)CC3)cc2)cc1[N+](=O)[O-],-15.6%,-13.0,0.398µM*,-9.8,?
CCn1c(-c2cccn(Cc3ccccc3)c2=O)n[nH]c1=S,-3.3%,-4.0,-31.7%,-2.9,8.4%
CN1CCN(C(c2ccc(Br)cc2)c2cc(Cl)c3cccnc3c2O)CC1 (stereo not drawn),19.5%,-89.7*,2.82µM*,?,0.794µM*
O=C(NNC(=S)Nc1ccc(F)cc1)C1CC1c1ccc(Cl)cc1 (stereo not drawn),-9.0%,-0.9,?,3.3,20µM*
C=CCn1c(O)c(N=NC(=O)OC(C)(C)C)c2ccccc21,5.3%,1.1,18.0%,-3.7,21.2%
C/C(=N\NC(=O)c1ccoc1C)c1cccc2ccccc12,0.3%,5.1,12.6µM*,-8.8,-8.4%
Cc1ccc(OCC(=O)Nn2c(C)nc3ccccc3c2=O)c(C(C)C)c1,3.1%,-1.5,-18.8%,-0.4,22.4µM*
COc1cccc(OC)c1C(=O)NC(=S)N1CCCCC1c1cccnc1 (stereo not drawn),-0.9%,-5.0,22.4µM*,3.0,-16.8%
C=CCc1c(C)nc(C)nc1N/N=C/c1ccc(F)cc1,4.0%,2.5,?,-6.1,?
O=C(N/N=C/c1ccccn1)c1cccc(S(=O)(=O)Nc2ccccc2Cl)c1,0.6%,3.9,20µM*,-85.5*,?
CC[C@H](C)[C@H](NC(=O)[C@H](CCC(=O)O)NC(=O)CNC(=O)[C@H](CCCCN)NC(=O)[C@H](CCC(=O)O)NC(=O)[C@H](CCSC)NC(=O)[C@H](CCSC)NC(=O)[C@H](CCSC)NC(=O)[C@H](CCC(=O)O)NC(=O)CNC(=O)[C@H](CO)NC(=O)[C@H](CO)NC(=O)[C@H](CO)NC(=O)[C@@H](N)CC(N)=O)C(=O)N[C@@H](CCCCN)C(=O)O,/,/,2.5%,/,7.4%
O=C(CSc1n[nH]c(-c2cccs2)n1)N1CCCC1,/,-24.7,/,0.4,/
O=C(Nc1ccccc1OC(F)F)c1ccc(-n2cncn2)c([N+](=O)[O-])c1,/,1.4,/,-8.0,/
Cc1cc(N2CCCC2=O)cc(C)c1S(=O)(=O)NCCOc1ccc(C(C)(C)C)cc1,6.7%,1.9,?,-0.6,3.16µM*
CC(=O)c1ccc(OCC(=O)Nc2nnc(C3CC3)s2)cc1,/,1.9,/,3.7,/
COCCCn1c(O)c(/C=C2\N=C(C#N)C(=Nc3ccc(C)cc3)O2)sc1=S,-1.4%,-12.5,?,-19.9,?
Cc1ccc(S(=O)(=O)N2CCN(c3ccccc3)CC2)cc1C(=O)NC1CCCCC1,9.0%,-10.9,18.6%,-1.8,-9.7%
O=C(NC(=S)NNC(=O)c1ccccc1O)c1cccc([N+](=O)[O-])c1,/,-90.3*,-33.5%,-77.4*,-1.2%
CN1CCN(C(c2ccc(F)cc2)c2ccc3cccnc3c2O)CC1 (stereo not drawn),/,/,/,-6.0,/
O=C(c1ccco1)N1CCN(Cc2nnnn2C2CCCCC2)CC1,-1.3%,-1.3,-30.6%,-9.2,-16.0%
COc1ccc(NC(=O)c2sc3nc(-c4cccnc4)ccc3c2N)cc1,-5.0%,9.7,0.8%,4.9,0.5%
CNC(=O)c1cc2cc(OC)ccc2oc1=O,-2.1%,4.5,17.2%,2.1,-4.2%
CCc1nnc(N/N=C/c2ccccc2Cl)n1N,1.8%,0.2,?,2.4,?
SMILES,PKM2 activator,CtBP-E1A blk,RORg inh,Six1-Eya2 blk,Gal4-VP16 FLuc
CN(C)Cc1ccccc1-c1cncnc1NCc1cccs1,/,/,0.6%,/,0.1%
Cc1cc(C)cc(C(=O)NC(=S)Nc2cccnc2)c1,0.2%,1.1,10µM*,0.1,?
CCOc1cc(NC(=S)NCC2CCCO2)c(OCC)cc1NC(=O)c1ccc(OC)cc1 (stereo not drawn),-11.9%,5.2,11.2µM*,-0.6,10µM*
Nc1ccc(NC(=O)NC2CCCCC2)cc1[N+](=O)[O-],-13.6%,-1.4,-11.0%,-11.9,5.2%
Cc1ccc(C(=O)C2=C(O)C(=O)N(c3ncccn3)C2c2cccc(Cl)c2)o1 (stereo not drawn),6.31µM*,/,17.0%,/,-2.7%
CCOc1ccc(C(=O)NC(=S)Nc2ccccn2)cc1[N+](=O)[O-],-13.7%,-1.2,0.708µM*,10.4,?
CCOC(=O)/C=C(\C)Sc1cc(O)c2ccccc2c1O,?,/,11.2µM*,?,?
C=CCn1c(SCc2ccccc2)nc2scc(-c3ccc(C)o3)c2c1=O,17.2%,2.7,5.6%,0.7,7.0%
O=C(NCc1cc(Cl)cc(Cl)c1)c1ccc2nc([C@@H]3O[C@H](CO)[C@@H](O)[C@H]3O)[nH]c2c1,/,-15.2,/,-21.2,/
Cc1cccn2c(=O)c(-c3nnn[nH]3)cnc12,/,/,-15.4%,/,-1.4%
Cc1cccc(C(=O)N/N=C/c2ccccn2)c1,0.0%,6.4,6.31µM*,-28.6,14.1µM*
Cc1ccn2cc(-c3cccc(NC(=O)CCC(=O)O)c3)nc2c1,-16.0%,-9.5,7.08µM*,-2.1,10µM*
Fc1ccc(-n2c(CN3CCCCC3)n[nH]c2=S)cc1,/,0.0,?,21.6,-12.6%
Cc1ccccc1-n1nc(C(=O)c2cccs2)cc(-c2nc3ccccc3[nH]2)c1=N,-0.1%,-14.6,0.708µM*,-13.3,0.891µM*
Cc1nc(C(F)(F)F)c(C(=O)N/N=C(\N)c2ccccn2)s1,0.2%,-92.1*,?,-76.8*,?
COc1cc(NC(=O)c2cccc(S(=O)(=O)N3CCCCC3)c2)cc(OC)c1OC,/,-10.7,/,-25.5,/
O=C(O)CCC(=O)c1ccc2ccc3cccc4ccc1c2c34,-4.8%,/,11.2µM*,/,10µM*
O=C(NC(Cc1ccc(O)cc1)C(=O)O)c1ccc2c(c1)OCO2 (stereo not drawn),/,11.0,/,2.3,/
COc1cccc2c1CCc1c-2nc2ccccc2c1C(=O)O,/,-2.6,?,7.0,10µM*
C=CCn1c(NS(=O)(=O)c2ccccc2)c(S(=O)(=O)c2ccc(C)cc2)c2nc3ccccc3nc21,5.9%,-0.1,15.8µM*,15.3,25.1µM*
COc1ccc(/C=N/Nc2nncc3ccccc23)cc1,-41.9%,0.0,-15.0%,-13.6,-8.6%
CC(/C=C/c1ccccc1)=N\NC(N)=S,-2.0%,4.4,0.562µM*,-8.9,2.24µM*
CCN(CC)C(=O)c1sc(NC(=O)c2ccc(OC)c([N+](=O)[O-])c2)c(C#N)c1C,4.6%,/,-27.9%,/,-12.6%
CC1CCc2c(sc(NC(=S)NC(=O)c3ccccc3)c2C#N)C1 (stereo not drawn),9.6%,5.6,-44.6%,6.5,-7.4%
CCCCNC(=S)NNC(=O)c1cc(-c2ccncc2)nc2ccccc12,0.9%,-5.9,11.2µM*,-0.8,-18.7%
CC1=NN(C(N)=S)C(=O)C1N=Nc1ccccc1 (stereo not drawn),-1.1%,/,0.199µM*,0.7,0.891µM*
